# Source: PubChem BioAssay (National Center for Advancing Translational Sciences (NCATS))
# LmPK inh: qHTS Assay for Inhibitors of Leishmania Mexicana Pyruvate Kinase (LmPK) | purified LmPK, Kinase-Glo ATP luminescence, 1 h | actives 0.37% (n = 290,000) | Potency, µM (titrated, usually from 57.5 µM), for inactives: at the top dose activity change, negative = inhibition, actives largely listed as inhibitors | Q27686 | AID 1721, 2009; note: potency is the fitted concentration of half-maximal effect; % is set by controls: 0 for no effect and ±100 for the full control effect
#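 Pyruvate kinase activity monitored as ATP production (luciferase luminescence). Conditions: 0.1 nM enzyme, 0.5 mM PEP, 0.1 mM ADP, 1 h, RT; normalized against uninhibited and no-enzyme wells.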
# Shiga toxin inh: A qHTS for Small Molecule Inhibitors of Shiga Toxin. Vero cells, Shiga toxin protein synthesis inhibition reporter. inhibition, % at 38.7 µM. actives 9.2% (n = 290,000). AID 2315, 2010; in the data active = inhibition mostly above about 28%, no sharp cut-off; inactive = mostly below about 43%; note: 0% is about no effect
# RE007 growth inh: qHTS Assay for Inhibitors of the HIV-1 protein Vpr; AID 651644, 2012; Potency, µM (series often up to 92.2 µM), for the others: at the top dose activity change, negative = less growth, usual class: inhibitors; S. pombe RE007 Vpr strain, BacTiter-Glo ATP luminescence, 24 h; actives 0.21% (n = 360,000); active = well fitted falling curve with a large enough effect; inconclusive = small, poorly fitted or top-dose-only effect; inactive = no such curve, though single readings can be large or run the other way; note: potency is the fitted concentration of half-maximal effect; % is set by controls: 0 for no effect and ±100 for the full control effect; nearly all actives have a fitted effect of over 50% in size
#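 Fission yeast RE007 carrying one integrated HIV-1 vpr copy, seeded at OD 0.01 in PMG+AL medium with 23 nL pinned compound. Grown 24 h at 30 degrees; viability read by BacTiter-Glo luminescence after 5 min.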
# FBPA Giardia inh: qHTS Assay for Inhibitors of Fructose-1,6-bisphosphate Aldolase from Giardia Lamblia; purified Giardia FBPA; Potency, µM (titrated, usually from 59.6 µM), for inactives: top-dose activity, negative = inhibition, actives largely listed as inhibitors; actives 0.71% (n = 290,000); AID 2451, 2010; note: potency is the fitted concentration of half-maximal effect; % is set by controls: 0 for no effect and ±100 for the full control effect; nearly all actives have a fitted effect of over 55% in size
# Target sequence (A8B2U2 whole entry, looked up): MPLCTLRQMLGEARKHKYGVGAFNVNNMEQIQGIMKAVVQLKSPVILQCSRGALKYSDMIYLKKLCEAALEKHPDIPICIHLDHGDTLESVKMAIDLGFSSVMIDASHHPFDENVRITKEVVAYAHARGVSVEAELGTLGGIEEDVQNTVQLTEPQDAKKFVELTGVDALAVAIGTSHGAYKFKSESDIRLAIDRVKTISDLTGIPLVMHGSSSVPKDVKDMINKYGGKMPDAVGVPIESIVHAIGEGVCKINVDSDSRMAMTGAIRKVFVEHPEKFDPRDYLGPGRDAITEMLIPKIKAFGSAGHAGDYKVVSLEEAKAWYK
#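 40 nM FBPA preincubated 10 min at RT with compound (up to 57.5 uM final), then substrate plus GAPDH/TPI/NAD/arsenate coupling and diaphorase/resazurin added. Fluorescence read after 20 min at RT, 525/598 nm.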
# Tb PYK inh: qHTS of Trypanosoma Brucei Inhibitors; Potency, µM (highest dose often 76.8 µM), without a hit: at the top dose activity, negative = inhibition, usual class: inhibitors; pyruvate kinase (Trypanosoma brucei), Q57TT1; actives 0.12% (n = 410,000); TbPYK enzyme, Kinase-Glo Plus ATP luminescence, 45 min; note: potency is the fitted concentration of half-maximal effect; % is set by controls: 0 for no effect and ±100 for the full control effect; nearly all actives have a fitted effect of over 50% in size
#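 Quantitative HTS: titrated library compounds versus trypanosomal pyruvate kinase in TEA buffer (pH 7.2) containing KCl, MgCl2, BSA and Tween-20. Reactions were initiated with ADP, 130 uM final. Kinase-Glo Plus luminescence was read after 45 min at RT.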
# Cycloheximide cs: Cycloheximide Counterscreen for Small Molecule Inhibitors of Shiga Toxin; actives 12% (n = 300,000); cell reporter, cycloheximide protein synthesis inhibition counterscreen; max response, %; in the data active = max response mostly above about 13%, no sharp cut-off; inactive = mostly below about 14%; note: read at 38.3 µM for the half of the compounds with a filed dose; 0% is about no effect
# * hit, by the source's call; ? = inconclusive; · = no result given; [ ] = another dose, or the depositor's remark. The entries come from a sample that favours hits as a whole. Unless noted, calls come from the whole dose curve; as a rule, active = well fitted curve in the direction sought with a large enough effect; inconclusive = small, poorly fitted or top-dose-only effect, or another doubt; inactive = no such curve, though single readings can be large; an effect the other way counts as inactive or inconclusive.
SMILES,LmPK inh,Shiga toxin inh,RE007 growth inh,FBPA Giardia inh,Tb PYK inh,Cycloheximide cs
COc1ccc2cc(S(=O)(=O)c3ccccc3F)c(=O)oc2c1,·,·,·,·,-1%,·
COC(=O)NC(C(=O)OC)(C(=O)OC)c1ccccc1,·,·,·,4%,·,·
CC1(c2ccccc2)CC(c2ccccc2)=Nc2nonc2N1 (configuration not stated),2%,-13,3%,-5%,-1%,-1
COc1ccc(NC(=O)CC2C(=O)N(c3cccc(OC)c3)C(=O)N2Cc2cccnc2)cc1 (configuration not stated),·,·,·,·,-2%,·
COc1ccccc1OCCSc1ncnc2nc[nH]c12,-2%,19,10%,-27%,-5%,-2
Cc1ccc(OCCSCc2nc3ccccc3[nH]2)cc1,3%,-6,?,0%,-8%,-3
Cc1ccc(-n2c(C)cc(/C=N/Nc3ccc([N+](=O)[O-])cn3)c2C)cc1,-2%,59*,-4%,-24%,8%,39*
O=C1NC(=O)N(c2ccccc2)C(=O)/C1=C\c1ccc([N+](=O)[O-])s1,-3%,-7,?,?,?,-3
O=C(c1ccc([N+](=O)[O-])cc1)n1nc(-c2ccccc2)nc1NCc1ccc(F)cc1,-2%,37*,7%,0%,0%,17*
CCOc1ccc(-c2ccc(SCc3ccccn3)nn2)cc1,2%,59*,17%,2%,3%,40*
CCc1ccc(-n2c(=O)c3cccnc3n2CC(=O)N(CC)c2cccc(C)c2)cc1,·,·,·,·,1%,·
Cc1ccc(O)c(C(=O)CC(=O)c2ccccc2Cl)c1,2%,81*,?,1%,7%,38*
CCCCOc1ccc(-c2ncc([N+](=O)[O-])cn2)cc1,0%,18,9%,0%,1%,-2
Cc1[nH]c(=O)n(C(C)(C)C)c(=O)c1Cl,·,0,·,3%,·,-1
COc1ccc(CCNC(=O)Cn2nc(C)c3c(C)n(-c4ccc(C)cc4)nc3c2=O)c(OC)c1,·,·,·,·,-2%,·
CNC(=O)c1sc2nc(-c3ccc(OC)cc3)cn2c1C,5%,146*,-5%,?,6%,86*
C=CCNC(=S)N/N=C/c1ccc(N(CC)Cc2ccccc2)cc1,6%,-3,·,-1%,-17%,13*
O=C(NCc1ccc(Cl)cc1)c1ccc2c(Cl)c3c(nc2c1)CCCC3,·,·,·,·,2%,·
NC(=O)c1ccc(-c2noc(-c3ccccc3F)n2)cc1,·,·,·,·,3%,·
O=C(NN=Cc1ccc2c(c1)CCN2)c1cccs1,·,·,7%,·,-9%,·
O=C(N/N=C/c1cccs1)C(=O)N1CCCC1,-4%,48,10%,0%,2%,28*
O=C(c1ccc(Br)cc1)c1cc2ccc(O)cc2oc1=O,-1%,25,1%,1%,-11%,10
CC(CN1C(C)CCCC1C)OC(=O)c1cccc(F)c1 (configuration not stated),0%,6,-1%,-12%,-3%,8
C/C(=N/NC(=O)CNC(=O)c1cccs1)c1ccco1,1%,51*,1%,1%,-2%,-3
Cc1occc1C(=O)Nc1cccc(/C=C/C(=O)O)c1,·,·,-5%,·,-17%,·
CSc1ncc(Cl)c(C(=O)N(C)c2ccccc2)n1,·,·,·,·,2%,·
O=C(Nc1nnc(C(F)(F)F)s1)c1cccnc1,-4%,65*,9%,?,3%,39*
S=c1[nH]nc(-c2ccc3ccccc3n2)n1-c1ccc2ncccc2c1,14µM*,15,7%,2%,4µM*,3
CCCCNC(=O)C1=CC(c2ccc3c(c2)OCO3)=NS(=O)(=O)N1C,·,·,·,·,2%,·
COC(=O)[C@H]1O[C@@H](c2cc(OC)c(C)c(OC)c2O)[C@H](C)[C@@H](O)[C@H]1C,·,·,·,-6%,·,·
